Bioassay records: PubChem BioAssay, several laboratories
SSB-PriA inh: inhibitors of Klebsiella pneumoniae PriA binding to SSB C-terminal tail; AlphaScreen SSBct-PriA binding, biotinylated peptide; 0.6% of 430,000 active; inhibition, % at 33 µM; AID 1272365; in the data active = inhibition mostly above about 37%, no sharp cut-off; inactive = mostly below about 20%;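 note: plate controls were negative control peptide for no effect and reference peptide for full effect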
MazF activator: increases E. coli MazEF RNase cleavage of RNA; 0.32% of 350,000 active; activation, % at 20 µM; FAM/BHQ RNA-DNA oligo cleavage fluorescence, 5 h; P0AE70; AID 504720; in the data active = activation above about 50%
Autofluor counter: compound fluorescence in toxin protease inhibitor counterscreen. compound autofluorescence counterscreen, microsphere flow cytometry; stronger effect = higher value. fluorescence intensity (no concentration beside the values). 3.1% of 360,000 active. AID 624483; in the data active = fluorescence intensity above about 16000; inconclusive = no clear call, values can overlap the other calls
BoNT A protease: blocks Botulinum neurotoxin A light chain protease | AID 588499 | inhibition, % at 10 µM | multiplex microsphere protease substrate cleavage, flow cytometry | 0.17% of 360,000 active; in the data active = inhibition above about 30%; inconclusive = no clear call, values can overlap the other calls; note: plate controls were buffer without enzyme for full effect and enzyme alone for no effect
BoNT F protease: inhibitors of Botulinum neurotoxin F light chain protease; Multiplex microsphere protease cleavage assay, flow cytometry; inhibition, % at 10 µM; 0.22% of 360,000 active; in the data active = inhibition above about 35%, passing the limit was not always enough; inconclusive = no clear call, values can overlap the other calls; note: plate controls were buffer without enzyme for full effect and enzyme alone for no effect
Anthrax LF prot: inhibitors of Bacillus anthracis lethal factor protease | P15917 | multiplex microsphere protease cleavage assay, LF | inhibition, % at 10 µM | 0.12% of 360,000 active | AID 588501; in the data active = inhibition above about 30%; inconclusive = no clear call, values can overlap the other calls; note: plate controls were buffer without enzyme for full effect and enzyme alone for no effect
Target sequence (P15917 whole entry, looked up): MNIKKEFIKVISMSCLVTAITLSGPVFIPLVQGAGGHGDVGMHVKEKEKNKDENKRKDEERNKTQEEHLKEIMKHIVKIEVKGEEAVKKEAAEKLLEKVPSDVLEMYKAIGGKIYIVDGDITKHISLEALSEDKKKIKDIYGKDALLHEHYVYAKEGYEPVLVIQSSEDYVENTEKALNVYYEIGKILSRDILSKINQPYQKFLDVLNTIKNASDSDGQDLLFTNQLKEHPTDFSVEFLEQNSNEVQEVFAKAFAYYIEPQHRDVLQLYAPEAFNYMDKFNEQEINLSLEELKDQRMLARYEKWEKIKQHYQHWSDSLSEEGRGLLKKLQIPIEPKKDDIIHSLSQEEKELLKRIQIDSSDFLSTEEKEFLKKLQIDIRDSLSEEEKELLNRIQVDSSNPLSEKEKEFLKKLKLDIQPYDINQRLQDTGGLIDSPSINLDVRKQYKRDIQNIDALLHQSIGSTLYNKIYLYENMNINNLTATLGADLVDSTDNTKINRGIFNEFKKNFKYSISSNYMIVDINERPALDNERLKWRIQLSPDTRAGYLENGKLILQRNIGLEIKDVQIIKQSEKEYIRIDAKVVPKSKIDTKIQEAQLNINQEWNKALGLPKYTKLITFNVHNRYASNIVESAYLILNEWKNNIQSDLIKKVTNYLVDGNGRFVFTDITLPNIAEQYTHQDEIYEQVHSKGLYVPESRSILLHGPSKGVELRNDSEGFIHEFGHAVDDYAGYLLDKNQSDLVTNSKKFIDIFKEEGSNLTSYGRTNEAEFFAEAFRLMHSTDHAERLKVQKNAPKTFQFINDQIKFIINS
BoNTA LC inh 1: inhibitors of Botulinum neurotoxin A light chain protease; shares compounds with BoNT F protease; multiplex microsphere protease assay, flow cytometry; 3% of 720 active; inhibition, % at 10 µM; in the data active = inhibition above about 32%
BoNT-F LC CP1: BoNT/F light chain protease inhibition; shares compounds with BoNT F protease; multiplex microsphere protease cleavage assay, flow cytometry; inhibition, % at 10 µM; 720 tested, under 10 active; AID 602140; call rule not given here
Anthrax LF CP1: blocks anthrax lethal factor protease. shares compounds with BoNT F protease. multiplex microsphere protease cleavage assay, LF. inhibition, % at 10 µM. 720 tested, under 10 active; call rule not given here
BoNTA LC inh 2: inhibitors of botulinum neurotoxin A light chain protease | 10% of 150 active | inhibition, % at 10 µM | AID 602325 | shares compounds with BoNT A protease | multiplex microsphere protease cleavage assay, flow cytometry; in the data active = inhibition above about 24%
Anthrax LF CP2: Bacillus anthracis lethal factor protease inhibition; shares compounds with BoNT A protease; multiplex microsphere protease cleavage assay; inhibition, % at 10 µM; 7% of 150 active; AID 602327
BoNT-F LC CP2: BoNT/F light chain protease inhibition | shares compounds with BoNT A protease | multiplex microsphere protease cleavage assay, flow cytometry | inhibition, % at 10 µM | 7% of 150 active | AID 602336
* = called active by the depositor; ? = inconclusive; · = not tested or not shown; + = active, no number. Only some compounds are listed: those with a hit (about 3.3% of all), similar ones and a draw of the others. Cut-off read from the data, not from the text of the source, unless noted: active = inhibition above about 25%; inactive = the rest.

SMILES | SSB-PriA inh | MazF activator | Autofluor counter | BoNT A protease | BoNT F protease | Anthrax LF prot | BoNTA LC inh 1 | BoNT-F LC CP1 | Anthrax LF CP1 | others
CCOC(=O)CSc1nc2sc3c(c2c(=O)n1-c1ccc(OCC)cc1)CCN(C)C3 | -4 | 14 | 3704 | 53* | 10 | 20 | 1 | 2 | 4
COc1ccc(CC(=O)NCc2ccc3c(c2)cc(C)n3C)cc1OC | -1 | 0 | 2746 | 51* | -25 | 10 | 2 | -8 | -4
COc1cccc(O)c1CN1CCCC(C(=O)c2cccc(C(F)(F)F)c2)C1 (centres undefined) | -29 | -3 | 4196 | 0 | 1 | -5 | · | · | ·
CCOCCSc1nc2c(c(-c3cccs3)c1C#N)CC/C2=C/c1cccs1 | 9 | -31 | 2450 | 77* | 25 | 35* | 37* | 3 | 23
OCc1cc(Br)ccc1OCc1nc2ccccc2s1 | -24 | 6 | 3665 | -3 | -22 | -9 | · | · | ·
COc1cc(CCC(=O)O)on1 | -8 | -1 | 3555 | 3 | 62* | 4 | 0 | -4 | -2
Cc1cc(C(=O)CSc2nc3ccccc3n2CCC#N)c(C)n1Cc1cccs1 | 6 | 19 | 12378 | -4 | -14 | -19 | · | · | ·
CCN(CC)c1ccc(C=Nc2cccc(S(=O)(=O)N3CCOCC3)c2)c(O)c1 | -11 | 2 | 3355 | 51* | 17 | 46* | · | · | · | BoNTA LC inh 2=16;Anthrax LF CP2=14;BoNT-F LC CP2=5
Cc1cccc(NC(=O)NCc2ccc3[nH]c(C)cc3c2)c1 | 7 | 4 | 2613 | 50* | -97 | -87 | · | · | · | BoNTA LC inh 2=3;Anthrax LF CP2=1;BoNT-F LC CP2=12
O=C(Nc1cc(Cl)cc(Cl)c1)c1cnn2cccnc12 | -6 | -23 | 4454 | 0 | -3 | -3 | · | · | ·
O=C(CCCS(=O)(=O)c1ccc(F)cc1)N1CCN(c2nc3ccc([N+](=O)[O-])cc3s2)CC1 | -2 | · | · | · | · | · | · | · | ·
Cc1cc(C)c2c(c1)NC(c1cc3c(cc1Br)OCO3)C1CC=CC21 (centres undefined) | 44 | 9 | 1899 | 4 | + | -10 | -1 | 2 | -2
COc1ccc2c(c1)nc(-c1cccc(Br)c1)c(=O)n2C(c1ccccn1)c1nc2ccccc2[nH]1 (centres undefined) | · | · | 3816 | 30* | -2 | 24 | · | · | · | BoNTA LC inh 2=12;Anthrax LF CP2=8;BoNT-F LC CP2=10
COc1ccc2c(c1)c1nnc(-c3ccc(C)c(C)c3)c-1cn2Cc1ccccc1OC | -10 | · | · | · | · | · | · | · | ·
COc1ccccc1NC(=O)C(Br)C(C)C (centres undefined) | -5 | · | · | · | · | · | · | · | ·
CCC(C)(C)n1nnnc1C(c1cc2cccc(C)c2[nH]c1=O)N1CCCC1 (centres undefined) | 13 | 3 | 23337* | ? | 4 | 3 | 0 | 0 | -4
CC(O)(CNC(=O)COc1ccc2ccccc2c1)c1ccccc1 (centres undefined) | -5 | · | · | · | · | · | · | · | ·
Cc1cccc2c1NC1(CCCC1)CC2C (centres undefined) | -9 | -2 | 4778 | 7 | + | -6 | · | · | · | BoNTA LC inh 2=3;Anthrax LF CP2=-2;BoNT-F LC CP2=+
CC1Oc2ccccc2N(CC(=O)Nc2ccccc2F)C1=O (centres undefined) | -4 | 2 | 3785 | -3 | -21 | -7 | · | · | ·
CN1CCC2(CC1)NC(=O)N(CC(=O)N1CCc3ccccc31)C2=O | -10 | · | · | · | · | · | · | · | ·
CCCCCn1c(NS(=O)(=O)c2ccc3ccccc3c2)c(S(=O)(=O)c2ccc(C)cc2)c2nc3ccccc3nc21 | 62* | · | · | · | · | · | · | · | ·
CC(=O)CSc1nnc(-c2ccc(S(=O)(=O)N3CCCC3)cc2)n1C | -7 | 5 | 3870 | 1 | -10 | 31* | 1 | 1 | 2
CC(=O)c1ccc(-c2ccccc2C(F)(F)F)o1 | -10 | · | · | · | · | · | · | · | ·
O=C(C1CCCN(c2ccc(-c3ccccc3)nn2)C1)N1CCOCC1 (centres undefined) | -7 | · | · | · | · | · | · | · | ·
O=C(Nc1ccccc1C(=O)Nc1nncs1)c1ccccc1 | -4 | 4 | 3230 | -1 | 40* | 7 | 0 | -5 | 2
SMILES | SSB-PriA inh | MazF activator | Autofluor counter | BoNT A protease | BoNT F protease | Anthrax LF prot | BoNTA LC inh 1 | BoNT-F LC CP1 | Anthrax LF CP1 | others
COc1ccc(S(=O)(=O)N2CCSC2C)cc1C (centres undefined) | -15 | 6 | 3569 | -2 | 44* | 20 | -1 | -5 | -5
COc1ccc(Cn2c(=S)[nH]c3cc(OC)c(OC)cc3c2=O)cc1 | -10 | 0 | 3250 | 0 | 3 | -2 | · | · | ·
O=c1c(/C=C(\O)c2ccccc2)nc2ccccc2n1-c1ccccc1 | -12 | -428 | 17938* | 61* | + | 41* | 40* | 36* | 32*
Cc1nc2ccc(NC(=O)[C@@H](NC(=O)c3c(F)cccc3F)C(C)C)cc2s1 | -3 | -20 | 8879 | 18 | 14 | 40* | · | · | · | BoNTA LC inh 2=8;Anthrax LF CP2=15;BoNT-F LC CP2=30*
CCN(CC)C(=O)c1ccc(S(=O)(=O)c2ccccc2)cc1 | -2 | -10 | 3400 | 1 | 43* | -1 | -1 | -3 | 0
CCOc1ccc(NC(=O)c2ccc([N+](=O)[O-])s2)c([N+](=O)[O-])c1 | -8 | · | · | · | · | · | · | · | ·
Cc1nc2nc(Cc3ccccc3)[nH]n2c(=O)c1Cl | 3 | -4 | 4787 | 1 | 32 | 3 | 1 | -5 | 1
CCn1ccc(C(=O)Nc2ccc(S(C)(=O)=O)cc2)n1 | 2 | · | · | · | · | · | · | · | ·
CN(C)c1ccc(C=NNc2nc3ccccc3o2)cc1 | -2 | · | · | · | · | · | · | · | ·
O=C(c1nnn(-c2ccccc2)c1-n1cccc1)N1CCC(O)(c2ccc(Cl)cc2)CC1 | -1 | · | · | · | · | · | · | · | ·
Cc1nn(-c2ccccc2)c2sc(C(=O)N3CCCCC3)cc12 | -6 | -14 | 5079 | 0 | 38* | 5 | 2 | 4 | 2
COc1cc(C(=O)NCC(c2ccc(N(C)C)cc2)N2CCCC2)c([N+](=O)[O-])cc1OC (centres undefined) | 6 | · | · | · | · | · | · | · | ·
COc1ccc(OC)c2sc(N(C[C@H]3CCCO3)C(=O)COc3ccccc3F)nc12 | 0 | · | · | · | · | · | · | · | ·
Cc1cccc(C)c1OCC(=O)N(Cc1ccc(Cl)cc1)C1CCS(=O)(=O)C1 (centres undefined) | 5 | -1 | 5390 | -1 | 0 | -3 | · | · | ·
Cc1ccc(S(=O)(=O)N2CC(O)C[C@H]2C(=O)OCC(=O)N2CCN(c3ccc(F)cc3)CC2)cc1C (some centres undefined) | -8 | 1 | 5341 | 99* | 97* | 97* | · | · | · | BoNTA LC inh 2=2;Anthrax LF CP2=0;BoNT-F LC CP2=5
O=C(NCc1nccc(N2CCCC2)n1)Nc1ccc(F)c(Cl)c1 | 6 | · | · | · | · | · | · | · | ·
O=C(O)c1ccc(CNC(=O)C23CC4CC(CC(C4)C2)C3)cc1 | -1 | 12 | 3426 | 10 | 98* | 9 | -2 | 0 | -6
CCCOC(=O)CCN1C(=O)/C(=C/c2ccccc2F)SC1=S | 14 | · | · | · | · | · | · | · | ·
